# Reference: PubChem BioAssay AID1851 (National Center for Advancing Translational Sciences (NCATS), 2009)
# Values joined by “and” are separate entries in the source; they are usually repeats but may differ in a detail not shown here. Equal entries are not always repeated. Out of some 16,000 compounds screened, about 5,700 (36%) were called active. Another 24% or so got no clear call; they are omitted. The list shows a part of the results. Values without a mark were called inactive. Calls follow the shape of the dose curve; as a rule, active = well fitted curve in the direction sought with a large enough effect; inconclusive = small, poorly fitted or top-dose-only effect, or effect the other way; inactive = no such curve, though single readings can be large or run the other way.
# Biological target: Cytochrome P450 1A2 (Homo sapiens) (UniProt P05177)
# Experiment: Cytochrome panel assay with activity outcomes
# Conditions: recombinant CYP, pro-luciferin dealkylation, luminescence, p450-cyp1a2; series mostly up to 57.1 µM; activity, negative = inhibition: at the top concentration
# % is scaled to controls: 0 for no effect and ±100 for the full control effect.
# Sequence of Cytochrome P450 1A2 (Homo sapiens) (P05177 whole entry, looked up): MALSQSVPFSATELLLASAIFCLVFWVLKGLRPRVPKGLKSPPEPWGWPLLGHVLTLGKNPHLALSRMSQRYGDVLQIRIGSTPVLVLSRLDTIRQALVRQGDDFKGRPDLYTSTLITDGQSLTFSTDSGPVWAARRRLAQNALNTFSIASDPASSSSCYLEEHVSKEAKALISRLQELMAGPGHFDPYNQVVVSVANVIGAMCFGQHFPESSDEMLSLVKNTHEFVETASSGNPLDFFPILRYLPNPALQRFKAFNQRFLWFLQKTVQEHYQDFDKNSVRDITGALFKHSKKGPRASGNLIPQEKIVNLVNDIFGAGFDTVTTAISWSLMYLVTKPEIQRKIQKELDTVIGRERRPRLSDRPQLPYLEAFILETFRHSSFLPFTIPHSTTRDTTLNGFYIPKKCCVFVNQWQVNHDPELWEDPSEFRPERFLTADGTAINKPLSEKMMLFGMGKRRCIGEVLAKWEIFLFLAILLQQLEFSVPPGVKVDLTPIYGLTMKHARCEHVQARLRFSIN
SMILES,AC50,"activity, negative = inhibition"
CCOC(=O)CSc1nnc(CSc2nc3sc4c(c3c(=O)[nH]2)CCCC4)n1-c1ccccc1,14.1 µM (active),–
COC(=O)N1CCC[C@@]2(CCN(C(=O)Nc3ccc(OC)cc3)C2)C1,–,-2.89%
O=P(O)(O)CCP(=O)(c1ccccc1)c1ccccc1,–,-3.7%
COC(=O)C/C=C\[C@@H](C)[C@@H](/C=N\OC[C@@H]1O[C@H](c2ccccc2)C=C[C@@H]1Oc1ccc(OC)cc1)NS(=O)(=O)c1ccc(C)cc1,–,-1.03% [at 11.4 µM]
CC1=NN(c2ccccc2)C(=O)[C@@H]1N=Nc1ccc(S(N)(=O)=O)cc1,1.26 µM (active),–
CCCCN1CCC(COC(=O)c2cc(Cl)c(N)c3c2OCCO3)CC1,12.6 µM (active),–
CCN(CC)CCNC(=O)c1ccc(NC(C)=O)cc1,inactive,–
Cc1ccc(S(=O)(=O)N[C@H]2COC(=O)C/C=C\[C@@H](C)[C@H](NS(=O)(=O)c3ccc(C)cc3)COC(=O)C/C=C\[C@H]2C)cc1,–,-0.94% [at 11.4 µM]
Cc1cccc(N(C)C(=S)Oc2ccc3ccccc3c2)c1,2.51 µM (active),–
O=C(Nc1nnc(CCS(=O)(=O)c2ccc(Br)cc2)s1)c1ccc([N+](=O)[O-])cc1,–,0.122%
COc1cccc(-c2nc(NCCc3c[nH]c4ccc(OC)cc34)c3ccccc3n2)c1,1.58 µM (active),–
Cc1cccc(N(NC(=O)C(C)(C)O)C(=O)c2ccccc2)c1,–,-6.27%
CC1(C)O[C@@H]2O[C@H]([C@H](O)CO/N=C3/[C@H]4O[C@@H]4[C@@H](O)[C@H]4[C@H]3CCn3c(=O)n(-c5ccccc5)c(=O)n34)[C@@H](O)[C@@H]2O1,–,-7.71% [at 11.4 µM]
COc1cccc2c1C(=O)c1c(O)c3c(c(O)c1C2=O)C[C@@](O)(C(=O)CO)C[C@H]3O[C@H]1C[C@@H](N)[C@H](O)[C@@H](C)O1.[W],–,-11.9% [at 11.4 µM]
CC(C)COC[C@H](CN(Cc1ccccc1)c1ccccc1)N1CCCC1,–,5.78%
Clc1ccc(-c2nnc(CCc3ccccc3)o2)c(Cl)c1,0.708 µM (active),–
Cn1c(=O)[nH]c(=O)c2c1nc(CN1CCOCC1)n2Cc1ccccc1,–,2.89%
CC1Cc2ccccc2N1C(=O)c1cc2c(=O)n3ccccc3nc2n1C (stereo unspecified),3.16 µM (active),–
O=c1c2ccccc2nc(-c2ccc(Br)cc2)n1Cc1ccccc1,10 µM (active),–
Cc1cc(Oc2ccccc2)nc(-c2ccccc2)n1,1.58 µM (active),–
Clc1ccc(C(c2nnnn2C2CCCC2)N2CCN(Cc3ccncc3)CC2)cc1 (stereo unspecified),10 µM (active),–
Clc1ccc(CN2CCCN(Cc3ccc(Cl)cc3)C2c2cc3ccccc3c3ccccc23)cc1,0.794 µM (active),–
Cc1cc2c(cc1C)NC1=C(N2)O[C@H](c2c[nH]c3ccc(COc4ccccc4)cc23)C1=O,2.51 µM (active),–

SMILES,AC50,"activity, negative = inhibition"
O=c1c(-c2ccc(F)cc2)nc2cnc(N3CCOCC3)nc2n1Cc1cccs1,12.6 µM (active),–
CCNC(=S)N1CCC(NC(=O)C2CCCCC2)CC1,–,35.3%
Cn1c(C(=O)N2COCC2(C)C)cc2c(=O)n3ccccc3nc21,6.31 µM (active),–
Cc1nc2sccc2c(=O)n1-c1cccc(Cl)c1,11.2 µM (active),–
COc1cc(CNCc2cccs2)ccc1OCC(=O)NC(C)(C)C,3.16 µM (active),–
COC(=O)C1=C(C)[C@@H](O)[C@@H](C)[C@H](c2c(OC)c(OC)c(C)c(OC)c2OC)O1,–,-10.1% [at 11.4 µM]
COc1ccccc1CNC(=O)C1CCN(S(=O)(=O)N2CC(C)CC(C)C2)CC1 (stereo unspecified),–,-15.6%
COc1ccc(N2CCN(C(=S)Nc3cccc(C)c3)CC2)cc1,–,-11%
C[C@@H]1C[C@H]2[C@H]3C[C@@H](F)C4=CC(=O)C=C[C@]4(C)[C@@]3(Cl)[C@@H](O)C[C@@]2(C)[C@@H]1C(=O)COC(=O)C(C)(C)C,–,-13.4% [at 25.6 µM]
CCSc1nnc(NC(=O)Cc2ccc(OC)c(OC)c2)s1,–,-25.9%
COCCNC(=O)c1onc(CSc2cccc(Cl)c2)c1C(=O)O,–,-11.1%
Cc1cccc(-n2c(Cn3nc(C)c([N+](=O)[O-])c3C)n[nH]c2=S)c1,–,1.39%
O=C1C2=C(Nc3cc([N+](=O)[O-])ccc3N2)O[C@@H]1c1c[nH]c2ccc(COc3ccccc3)cc12,2.51 µM (active),–
COc1ccc(S(=O)(=O)NCCC(=O)NC(C)c2ccccc2)cc1 (stereo unspecified),–,-12.5%
O=C(Nc1ccccc1C(=O)NCCc1ccccc1)c1ccco1,5.01 µM (active),–
Cc1cc(C)n(CC(=O)N/N=C/c2ccco2)n1,–,-5.36%
Cc1cc2nnc(SCC(=O)OC(C)C)n2c2ccccc12,14.1 µM (active),–
CCc1cc2c(nc1CC)CCN(CC/C(C)=N/O[C@@H](C)c1cn([C@H](CO)Cc3ccccc3)nn1)C2,–,-13.3% [at 11.4 µM] and 1.01% [at 11.4 µM]
COCCCNC(=O)C1C2C=CC3(CN(Cc4ccc(C)cc4)C(=O)C13)O2 (stereo unspecified),–,-1.32%
Cc1nc(N/N=C/c2ccccc2)nc(N(C)c2ccccc2)c1[N+](=O)[O-],1.58 µM (active),–
O=C(NC(NCc1ccccc1)C(Cl)(Cl)Cl)c1cccnc1 (stereo unspecified),–,-6.61%
CCOc1ccc(Cl)cc1CNCCNCC(C)O (stereo unspecified),12.6 µM (active),–
CCOC(=O)NC(=O)CSc1nc2ccc(OCC)cc2[nH]1,2.51 µM (active),–
